Assay results taken from PMC7862700, “An all-to-all approach to the identification of sequence-specific readers for epigenetic DNA modifications on cytosine”.

Legend:
Assay in all cases: DAPPL (digital affinity profiling via proximity ligation, sequencing); 10 mM Tris-HCl pH 7.5, 50 mM NaCl, 1 mM DTT, 4% glycerol, room temperature, 30 min; GST-TFs on glutathione beads, 16-mer random dsDNA library, 0.1% formaldehyde crosslink after washing; high values mean tight binding
Details in all cases: protein: recombinant; tags: N-terminal GST; dsDNA, one strand shown
FLI1 = target: T1, FLI1 (Homo sapiens, UniProt Q01543 1-452)
T1 sequence: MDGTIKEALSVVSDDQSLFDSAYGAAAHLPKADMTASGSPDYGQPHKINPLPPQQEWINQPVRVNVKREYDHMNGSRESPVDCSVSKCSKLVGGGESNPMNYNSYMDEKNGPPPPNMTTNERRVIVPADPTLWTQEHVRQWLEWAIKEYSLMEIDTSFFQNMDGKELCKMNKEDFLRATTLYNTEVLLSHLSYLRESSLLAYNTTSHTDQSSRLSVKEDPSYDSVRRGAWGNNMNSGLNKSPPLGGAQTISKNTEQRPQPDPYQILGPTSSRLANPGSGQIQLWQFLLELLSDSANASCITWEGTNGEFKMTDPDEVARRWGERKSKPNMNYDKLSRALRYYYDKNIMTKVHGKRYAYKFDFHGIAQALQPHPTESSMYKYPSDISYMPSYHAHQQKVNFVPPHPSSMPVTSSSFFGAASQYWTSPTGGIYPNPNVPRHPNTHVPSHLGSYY
Summary of the method: (§1)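 Pools were built from human transcription factors expressed in yeast as GST fusions, captured on glutathione beads and DNA-barcoded, along with a tag-only sample. Incubation with 200 nmole of a 16-mer random double-stranded DNA library lasted 30 min at room temperature in Tris/NaCl/DTT/glycerol buffer, and was followed by washing, 0.1% formaldehyde crosslinking, proximity ligation, PCR amplification and Illumina NextSeq500 sequencing. Binding signal is the quotient of each hexamer's read frequency for a factor and its frequency for the tag-only sample.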

ELK1 = target: T2, ELK1 (Homo sapiens, UniProt P19419 1-428)
T2 sequence: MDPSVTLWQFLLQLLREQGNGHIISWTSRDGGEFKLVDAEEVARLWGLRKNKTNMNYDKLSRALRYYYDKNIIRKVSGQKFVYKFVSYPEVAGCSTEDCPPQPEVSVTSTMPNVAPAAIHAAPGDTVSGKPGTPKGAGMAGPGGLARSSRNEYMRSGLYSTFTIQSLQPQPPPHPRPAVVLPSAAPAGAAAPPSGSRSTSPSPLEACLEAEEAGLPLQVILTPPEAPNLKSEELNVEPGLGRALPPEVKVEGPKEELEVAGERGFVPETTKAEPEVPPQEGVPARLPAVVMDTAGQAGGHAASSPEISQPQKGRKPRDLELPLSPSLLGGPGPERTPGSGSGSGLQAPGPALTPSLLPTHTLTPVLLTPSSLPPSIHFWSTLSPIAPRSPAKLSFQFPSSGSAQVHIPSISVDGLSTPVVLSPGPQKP
Summary of the method: as §1

GABPA = target: T3, GABPA (Homo sapiens, UniProt Q06546 1-454)
T3 sequence: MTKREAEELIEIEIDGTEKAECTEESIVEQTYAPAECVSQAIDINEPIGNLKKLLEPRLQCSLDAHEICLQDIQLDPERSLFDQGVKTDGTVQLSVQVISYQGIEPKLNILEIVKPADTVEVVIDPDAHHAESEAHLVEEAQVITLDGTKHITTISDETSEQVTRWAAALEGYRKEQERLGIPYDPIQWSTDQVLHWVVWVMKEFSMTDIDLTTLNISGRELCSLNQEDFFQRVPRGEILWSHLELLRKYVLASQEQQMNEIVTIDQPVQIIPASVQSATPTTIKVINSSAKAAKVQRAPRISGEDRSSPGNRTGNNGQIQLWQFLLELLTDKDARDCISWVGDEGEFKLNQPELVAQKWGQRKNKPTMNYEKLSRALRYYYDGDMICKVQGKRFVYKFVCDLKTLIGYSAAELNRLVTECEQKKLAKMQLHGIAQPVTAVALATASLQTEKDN
Summary of the method: as §1

ERG = target: T4, ERG (Homo sapiens, UniProt P11308 1-479)
T4 sequence: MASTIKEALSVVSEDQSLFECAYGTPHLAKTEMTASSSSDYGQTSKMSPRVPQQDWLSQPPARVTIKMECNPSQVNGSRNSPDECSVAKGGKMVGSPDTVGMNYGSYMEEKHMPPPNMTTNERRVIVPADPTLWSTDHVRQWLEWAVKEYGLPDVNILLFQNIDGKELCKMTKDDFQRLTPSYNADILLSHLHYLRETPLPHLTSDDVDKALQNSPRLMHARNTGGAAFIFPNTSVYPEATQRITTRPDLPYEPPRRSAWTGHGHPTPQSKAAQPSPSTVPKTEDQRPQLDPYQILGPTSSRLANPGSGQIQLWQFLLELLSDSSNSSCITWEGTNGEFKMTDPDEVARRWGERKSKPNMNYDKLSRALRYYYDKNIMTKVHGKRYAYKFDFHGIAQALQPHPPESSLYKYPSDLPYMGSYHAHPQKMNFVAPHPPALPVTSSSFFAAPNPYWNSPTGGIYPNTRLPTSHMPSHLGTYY
Summary of the method: as §1

ELF1 = ELF1 (Homo sapiens, UniProt P32519 1-619)
Chain of ELF1 (P32519 whole entry): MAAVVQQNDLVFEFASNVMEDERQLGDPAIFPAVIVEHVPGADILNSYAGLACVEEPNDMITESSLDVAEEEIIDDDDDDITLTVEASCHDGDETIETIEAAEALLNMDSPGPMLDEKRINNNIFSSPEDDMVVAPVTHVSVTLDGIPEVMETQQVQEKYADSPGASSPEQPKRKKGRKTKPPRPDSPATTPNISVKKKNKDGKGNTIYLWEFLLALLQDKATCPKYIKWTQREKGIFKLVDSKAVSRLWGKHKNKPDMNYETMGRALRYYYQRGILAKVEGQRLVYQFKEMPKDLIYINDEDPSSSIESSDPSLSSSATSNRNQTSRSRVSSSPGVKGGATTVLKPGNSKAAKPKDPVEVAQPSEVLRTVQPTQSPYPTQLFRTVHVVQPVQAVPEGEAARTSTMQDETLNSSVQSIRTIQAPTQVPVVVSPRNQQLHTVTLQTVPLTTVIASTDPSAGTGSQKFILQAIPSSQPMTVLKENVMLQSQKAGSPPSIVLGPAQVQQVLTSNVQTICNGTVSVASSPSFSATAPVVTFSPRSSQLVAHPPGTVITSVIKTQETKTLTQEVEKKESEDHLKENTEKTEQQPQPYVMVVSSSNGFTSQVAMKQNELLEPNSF
Summary of the method: as §1

EHF = target: T5, EHF (Homo sapiens, UniProt Q9NZC4 1-300)
T5 sequence: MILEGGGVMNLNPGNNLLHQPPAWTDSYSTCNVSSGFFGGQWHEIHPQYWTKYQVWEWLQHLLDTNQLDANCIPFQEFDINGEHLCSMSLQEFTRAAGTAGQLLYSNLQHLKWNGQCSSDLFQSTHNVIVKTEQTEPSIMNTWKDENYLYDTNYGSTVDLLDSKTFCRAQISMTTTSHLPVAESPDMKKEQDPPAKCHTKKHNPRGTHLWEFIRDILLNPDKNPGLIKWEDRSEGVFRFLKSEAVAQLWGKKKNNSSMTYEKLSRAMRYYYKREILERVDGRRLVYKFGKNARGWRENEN
Summary of the method: as §1

SPI1 = SPI1 (Homo sapiens, UniProt P17947 1-270)
Summary of the method: as §1

FEV = target: T6, FEV (Homo sapiens, UniProt Q99581 1-238)
T6 sequence: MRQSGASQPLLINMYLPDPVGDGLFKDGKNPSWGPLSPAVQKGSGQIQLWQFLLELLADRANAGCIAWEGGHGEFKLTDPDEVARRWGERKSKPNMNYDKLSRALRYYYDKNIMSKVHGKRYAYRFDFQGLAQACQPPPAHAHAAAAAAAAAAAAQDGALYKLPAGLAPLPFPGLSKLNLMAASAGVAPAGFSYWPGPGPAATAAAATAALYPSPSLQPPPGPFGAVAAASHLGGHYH
Summary of the method: as §1

ETV5 = ETV5 (Homo sapiens, UniProt P41161 1-510)
Chain of ETV5 (P41161 whole entry): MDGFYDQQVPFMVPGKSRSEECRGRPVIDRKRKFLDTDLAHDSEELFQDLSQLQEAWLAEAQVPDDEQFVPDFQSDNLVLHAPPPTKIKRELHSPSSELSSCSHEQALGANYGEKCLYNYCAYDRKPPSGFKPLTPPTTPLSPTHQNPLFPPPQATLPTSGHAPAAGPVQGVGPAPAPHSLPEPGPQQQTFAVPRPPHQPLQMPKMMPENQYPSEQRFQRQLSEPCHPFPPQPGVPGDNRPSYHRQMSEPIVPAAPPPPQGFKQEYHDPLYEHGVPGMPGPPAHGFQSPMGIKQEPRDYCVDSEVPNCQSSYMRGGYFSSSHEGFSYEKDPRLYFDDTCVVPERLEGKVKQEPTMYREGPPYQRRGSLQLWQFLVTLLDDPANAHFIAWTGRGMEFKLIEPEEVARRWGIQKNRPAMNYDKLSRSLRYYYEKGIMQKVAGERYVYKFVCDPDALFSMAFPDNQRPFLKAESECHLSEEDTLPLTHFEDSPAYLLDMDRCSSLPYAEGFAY
Summary of the method: as §1

ELF4 = ELF4 (Homo sapiens, UniProt Q99607 1-663)
Chain of ELF4 (Q99607 whole entry): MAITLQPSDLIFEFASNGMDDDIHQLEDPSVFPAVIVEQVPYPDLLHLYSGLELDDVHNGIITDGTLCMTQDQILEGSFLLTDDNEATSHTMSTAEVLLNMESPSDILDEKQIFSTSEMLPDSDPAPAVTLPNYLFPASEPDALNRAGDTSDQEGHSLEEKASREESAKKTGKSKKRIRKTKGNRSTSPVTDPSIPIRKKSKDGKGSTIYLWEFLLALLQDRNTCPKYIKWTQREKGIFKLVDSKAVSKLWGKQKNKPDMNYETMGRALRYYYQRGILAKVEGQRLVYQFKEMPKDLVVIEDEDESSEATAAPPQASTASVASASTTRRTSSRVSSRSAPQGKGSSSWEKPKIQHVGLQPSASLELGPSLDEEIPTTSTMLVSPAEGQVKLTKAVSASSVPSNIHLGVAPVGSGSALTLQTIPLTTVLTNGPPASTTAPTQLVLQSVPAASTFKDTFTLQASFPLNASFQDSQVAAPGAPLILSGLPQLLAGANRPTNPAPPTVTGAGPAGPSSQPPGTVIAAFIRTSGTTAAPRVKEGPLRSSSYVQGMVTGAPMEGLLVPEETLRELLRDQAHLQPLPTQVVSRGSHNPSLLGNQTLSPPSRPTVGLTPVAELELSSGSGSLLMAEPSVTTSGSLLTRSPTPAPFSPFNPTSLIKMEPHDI
Summary of the method: as §1

ELF3 = target: T7, ELF3 (Homo sapiens, UniProt P78545 1-371)
T7 sequence: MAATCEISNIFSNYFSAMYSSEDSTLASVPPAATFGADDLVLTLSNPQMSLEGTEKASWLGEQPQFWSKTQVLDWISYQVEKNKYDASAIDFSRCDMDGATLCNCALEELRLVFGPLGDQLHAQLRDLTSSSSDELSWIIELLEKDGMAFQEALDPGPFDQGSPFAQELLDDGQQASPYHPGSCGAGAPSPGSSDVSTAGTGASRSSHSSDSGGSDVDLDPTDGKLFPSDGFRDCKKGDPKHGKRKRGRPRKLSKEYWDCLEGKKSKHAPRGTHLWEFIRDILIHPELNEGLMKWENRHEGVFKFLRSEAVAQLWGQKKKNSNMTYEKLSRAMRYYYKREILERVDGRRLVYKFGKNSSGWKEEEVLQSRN
Summary of the method: as §1

ETV1 = ETV1 (Homo sapiens, UniProt P50549 1-477)
Chain of ETV1 (P50549 whole entry): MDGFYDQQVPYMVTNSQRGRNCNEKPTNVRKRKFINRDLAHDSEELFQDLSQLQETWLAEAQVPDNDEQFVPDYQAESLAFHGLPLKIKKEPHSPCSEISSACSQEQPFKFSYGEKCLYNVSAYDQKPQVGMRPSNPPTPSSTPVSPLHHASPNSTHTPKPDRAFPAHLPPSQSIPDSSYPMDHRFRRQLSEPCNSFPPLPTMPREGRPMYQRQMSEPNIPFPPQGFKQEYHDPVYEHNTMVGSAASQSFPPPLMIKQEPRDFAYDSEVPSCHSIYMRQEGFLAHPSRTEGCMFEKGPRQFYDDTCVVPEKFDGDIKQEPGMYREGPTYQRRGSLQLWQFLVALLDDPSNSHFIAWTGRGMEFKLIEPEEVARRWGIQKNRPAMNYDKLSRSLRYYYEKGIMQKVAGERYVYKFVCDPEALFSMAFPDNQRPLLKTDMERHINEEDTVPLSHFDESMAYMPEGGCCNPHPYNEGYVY
Summary of the method: as §1

ERF = target: T8, ERF (Homo sapiens, UniProt P50548 1-548)
T8 sequence: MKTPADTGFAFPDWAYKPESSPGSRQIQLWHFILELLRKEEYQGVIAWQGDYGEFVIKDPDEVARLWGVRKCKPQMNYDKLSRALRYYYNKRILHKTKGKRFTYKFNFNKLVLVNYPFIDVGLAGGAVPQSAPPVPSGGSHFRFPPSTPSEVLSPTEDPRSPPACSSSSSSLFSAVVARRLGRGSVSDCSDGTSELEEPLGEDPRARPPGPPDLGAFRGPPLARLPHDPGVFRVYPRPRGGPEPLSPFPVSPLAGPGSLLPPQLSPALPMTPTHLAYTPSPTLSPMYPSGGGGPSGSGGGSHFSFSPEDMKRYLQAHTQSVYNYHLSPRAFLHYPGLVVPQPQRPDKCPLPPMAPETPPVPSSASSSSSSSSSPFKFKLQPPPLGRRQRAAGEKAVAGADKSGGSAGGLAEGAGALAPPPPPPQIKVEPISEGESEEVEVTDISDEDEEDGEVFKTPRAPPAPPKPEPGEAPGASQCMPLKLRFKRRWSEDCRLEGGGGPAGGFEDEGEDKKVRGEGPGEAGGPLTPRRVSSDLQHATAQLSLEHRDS
Summary of the method: as §1

ETV3L = target: T9, ETV3L (Homo sapiens, UniProt Q6ZN32 1-361)
T9 sequence: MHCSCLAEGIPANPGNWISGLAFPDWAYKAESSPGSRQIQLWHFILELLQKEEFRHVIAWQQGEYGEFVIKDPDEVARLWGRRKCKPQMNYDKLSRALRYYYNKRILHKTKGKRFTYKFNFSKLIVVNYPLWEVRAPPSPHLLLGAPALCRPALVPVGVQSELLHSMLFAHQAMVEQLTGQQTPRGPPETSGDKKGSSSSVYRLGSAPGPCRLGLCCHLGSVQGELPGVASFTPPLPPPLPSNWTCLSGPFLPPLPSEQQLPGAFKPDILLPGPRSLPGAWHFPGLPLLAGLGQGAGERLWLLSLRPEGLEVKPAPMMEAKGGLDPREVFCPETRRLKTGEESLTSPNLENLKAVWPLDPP
Summary of the method: as §1

ETS2 = target: T10, ETS2 (Homo sapiens, UniProt P15036 1-469)
T10 sequence: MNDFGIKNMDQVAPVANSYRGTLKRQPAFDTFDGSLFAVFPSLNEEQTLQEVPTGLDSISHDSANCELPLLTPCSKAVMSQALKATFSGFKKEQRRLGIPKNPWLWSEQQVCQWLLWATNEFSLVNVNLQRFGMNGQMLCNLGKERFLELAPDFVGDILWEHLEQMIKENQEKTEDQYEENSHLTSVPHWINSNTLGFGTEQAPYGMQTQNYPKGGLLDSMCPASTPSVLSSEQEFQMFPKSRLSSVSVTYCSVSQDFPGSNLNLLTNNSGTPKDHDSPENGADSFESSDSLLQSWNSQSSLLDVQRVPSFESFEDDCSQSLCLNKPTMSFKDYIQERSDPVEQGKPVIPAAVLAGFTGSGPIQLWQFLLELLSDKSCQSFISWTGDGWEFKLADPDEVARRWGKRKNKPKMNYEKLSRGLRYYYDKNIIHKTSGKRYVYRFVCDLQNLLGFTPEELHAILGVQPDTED
Summary of the method: as §1

ETV7 = target: T11, ETV7 (Homo sapiens, UniProt Q9Y603 1-341)
T11 sequence: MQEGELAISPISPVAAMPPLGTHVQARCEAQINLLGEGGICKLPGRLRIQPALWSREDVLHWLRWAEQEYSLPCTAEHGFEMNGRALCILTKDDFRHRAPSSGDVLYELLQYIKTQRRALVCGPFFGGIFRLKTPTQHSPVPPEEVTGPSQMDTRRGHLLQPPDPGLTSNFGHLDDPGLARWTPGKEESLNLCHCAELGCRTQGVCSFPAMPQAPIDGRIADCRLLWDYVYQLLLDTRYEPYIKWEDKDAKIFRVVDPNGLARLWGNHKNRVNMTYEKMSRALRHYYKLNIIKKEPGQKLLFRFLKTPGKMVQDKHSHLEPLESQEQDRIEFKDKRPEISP
Summary of the method: as §1

ETV3 = target: T12, ETV3 (Homo sapiens, UniProt P41162-2 1-143)
T12 sequence: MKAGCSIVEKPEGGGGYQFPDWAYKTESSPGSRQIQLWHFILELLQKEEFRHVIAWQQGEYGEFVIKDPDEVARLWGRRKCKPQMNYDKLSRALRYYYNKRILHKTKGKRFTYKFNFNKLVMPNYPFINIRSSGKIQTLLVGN
Summary of the method: as §1

ETV6 = ETV6 (Homo sapiens, UniProt P41212 1-452)
Chain of ETV6 (P41212 whole entry): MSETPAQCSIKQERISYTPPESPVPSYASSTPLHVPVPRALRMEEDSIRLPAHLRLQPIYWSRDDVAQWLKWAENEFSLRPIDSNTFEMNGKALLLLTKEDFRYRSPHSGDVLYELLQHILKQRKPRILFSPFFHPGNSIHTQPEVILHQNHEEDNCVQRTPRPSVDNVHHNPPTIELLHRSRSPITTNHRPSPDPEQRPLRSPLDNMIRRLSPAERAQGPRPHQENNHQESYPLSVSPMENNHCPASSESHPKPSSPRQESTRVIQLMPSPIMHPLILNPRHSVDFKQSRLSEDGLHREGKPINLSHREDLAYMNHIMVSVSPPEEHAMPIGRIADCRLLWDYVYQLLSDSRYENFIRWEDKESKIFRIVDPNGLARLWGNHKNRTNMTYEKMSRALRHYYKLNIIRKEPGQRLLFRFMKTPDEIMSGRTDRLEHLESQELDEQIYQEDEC
Summary of the method: as §1

**Q.** Which results are given for GCCGCC?
**A.** binding signal (FLI1): 1.21 fold enrichment (6-mer frequency, TF over GST control); binding signal (ELK1): 1.1 fold enrichment (6-mer frequency, TF over GST control); binding signal (GABPA): 1.16 fold enrichment (6-mer frequency, TF over GST control); binding signal (ERG): 1.02 fold enrichment (6-mer frequency, TF over GST control); binding signal (ELF1): 1 fold enrichment (6-mer frequency, TF over GST control); binding signal (EHF): 1.05 fold enrichment (6-mer frequency, TF over GST control); binding signal (SPI1): 1.13 fold enrichment (6-mer frequency, TF over GST control); binding signal (FEV): 1.05 fold enrichment (6-mer frequency, TF over GST control); binding signal (ETV5): 1.04 fold enrichment (6-mer frequency, TF over GST control); binding signal (ELF4): 1.08 fold enrichment (6-mer frequency, TF over GST control); binding signal (ELF3): 1.08 fold enrichment (6-mer frequency, TF over GST control); binding signal (ETV1): 1.12 fold enrichment (6-mer frequency, TF over GST control); binding signal (ERF): 1.03 fold enrichment (6-mer frequency, TF over GST control); binding signal (ETV3L): 1 fold enrichment (6-mer frequency, TF over GST control); binding signal (ETS2): 1.01 fold enrichment (6-mer frequency, TF over GST control); binding signal (ETV7): 1.03 fold enrichment (6-mer frequency, TF over GST control); binding signal (ETV3): 1.11 fold enrichment (6-mer frequency, TF over GST control); binding signal (ETV6): 1.02 fold enrichment (6-mer frequency, TF over GST control)
